Data taken from PubChem BioAssay AID1159580 (chemical genetic matrix, 2015).
Among all 5,500 compounds or so, about 2,000 (36%) were called active. Another 18% or so got no clear call; they are omitted. Rule as the data show it: active = normalized growth mostly below about 0.91 (no sharp cut-off); inconclusive = no clear call, values can overlap the other calls; inactive = mostly above about 0.92. Some of the results follow.

Assay: chemical genetic growth profiling, strain panel (AID 1159580);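 also: tested at 20 µM; growth read once vehicle control cultures reached saturation at 30 °C; 1 = growth at the plate median or of vehicle wells; lower values mean less growth of the strain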
Conditions: growth OD

Measured: normalized growth

COC1=CC(C)[C@@H]2C[C@H]3OC(=O)C[C@H]4C(C)=C(OC)C(=O)C([C@@]34C)[C@@]2(C)C1=O (some centres undefined)
inactive: S. cerevisiae deletion strains, locus YKL009W, strain mrt4, hits give low values 1.01 | S. cerevisiae deletion strains, locus YKL068W, hits give low values 1 | S. cerevisiae deletion strains, locus YKL085W, strain MDH1 (second series), hits give low values 1 | S. cerevisiae deletion strains, locus YKL085W, strain MDH1, hits give low values 1 | S. cerevisiae deletion strains, locus YKL160W, strain elf1, hits give low values 1 | S. cerevisiae deletion strains, locus YKL190W, strain CNB1, hits give low values 1.01 | S. cerevisiae deletion strains, locus YKR001C, strain vps1, hits give low values 0.986 | S. cerevisiae deletion strains, locus YKR026C, strain gcn3, hits give low values 0.96 | S. cerevisiae deletion strains, locus YKR091W, strain srl3, hits give low values 0.967 | S. cerevisiae deletion strains, locus YLL001W, strain dnm1, hits give low values 0.969 | S. cerevisiae deletion strains, locus YLL026W, hits give low values 0.985 | S. cerevisiae deletion strains, locus YLL041C, strain sdh2, hits give low values 0.983 | S. cerevisiae deletion strains, locus YLR027C, strain aat2, hits give low values 0.992 | S. cerevisiae deletion strains, locus YLR039C, strain RIC1, hits give low values 1.06 | S. cerevisiae deletion strains, locus YLR058C, strain SHM2, hits give low values 1.02 | S. cerevisiae deletion strains, locus YLR102C, strain apc9, hits give low values 1.02 | S. cerevisiae deletion strains, locus YLR113W, strain HOG1, hits give low values 1.03 | S. cerevisiae deletion strains, locus YLR221C, strain rsa3, hits give low values 1.01 | S. cerevisiae deletion strains, locus YLR258W, strain gsy2, hits give low values 0.968 | S. cerevisiae deletion strains, locus YLR262C, strain YPT6 (second series), hits give low values 0.991 | S. cerevisiae deletion strains, locus YLR262C, strain YPT6, hits give low values 1.16 | S. cerevisiae deletion strains, locus YLR268W, strain sec22, hits give low values 1.04 | S. cerevisiae deletion strains, locus YLR320W, strain mms22, hits give low values 0.975 | S. cerevisiae deletion strains, locus YLR330W, strain CHS5, hits give low values 1.01 | S. cerevisiae deletion strains, locus YLR342W, strain FKS1 (second series), hits give low values 1.01 | S. cerevisiae deletion strains, locus YLR342W, strain FKS1, hits give low values 0.976 | S. cerevisiae deletion strains, locus YLR357W, strain rsc2, hits give low values 0.942 | S. cerevisiae deletion strains, locus YLR370C, strain arc18, hits give low values 0.978 | S. cerevisiae deletion strains, locus YLR371W, strain rom2, hits give low values 1.02 | S. cerevisiae deletion strains, locus YLR384C, strain iki3, hits give low values 0.967 | S. cerevisiae deletion strains, locus YLR418C, strain cdc73, hits give low values 1 | S. cerevisiae deletion strains, locus YML016C, strain PPZ1, hits give low values 1.01 | S. cerevisiae deletion strains, locus YML032C, strain rad52, hits give low values 1.01 | S. cerevisiae deletion strains, locus YML120C, strain ndi1, hits give low values 0.99 | S. cerevisiae deletion strains, locus YML124C, strain tub3, hits give low values 1.01 | S. cerevisiae deletion strains, locus YMR058W, strain fet3, hits give low values 0.976 | S. cerevisiae deletion strains, locus YMR078C, strain ctf18, hits give low values 1.03 | S. cerevisiae deletion strains, locus YMR125W, strain sto1, hits give low values 0.975 | S. cerevisiae deletion strains, locus YMR129W, hits give low values 0.987 | S. cerevisiae deletion strains, locus YMR205C, strain PFK2, hits give low values 0.946 | S. cerevisiae deletion strains, locus YMR223W, strain ubp8, hits give low values 1.01 | S. cerevisiae deletion strains, locus YMR231W, strain pep5, hits give low values 0.973 | S. cerevisiae deletion strains, locus YMR263W, strain SAP30, hits give low values 1.02 | S. cerevisiae deletion strains, locus YMR307W, strain GAS1, hits give low values 1.17 | S. cerevisiae deletion strains, locus YNL067W, strain RPL9B, hits give low values 1.03 | S. cerevisiae deletion strains, locus YNL071W, strain lat1, hits give low values 0.987 | S. cerevisiae deletion strains, locus YNL153C, strain GIM3, hits give low values 1.02 | S. cerevisiae deletion strains, locus YNL183C, strain NPR1, hits give low values 0.988 | S. cerevisiae deletion strains, locus YNL209W, strain ssb2, hits give low values 1 | S. cerevisiae deletion strains, locus YNL233W, strain BNI4, hits give low values 1.03 | S. cerevisiae deletion strains, locus YNL248C, strain rpa49, hits give low values 1.01 | S. cerevisiae deletion strains, locus YNL250W, strain rad50, hits give low values 1.03 | S. cerevisiae deletion strains, locus YNL271C, strain bni1, hits give low values 1.01 | S. cerevisiae deletion strains, locus YNL298W, strain CLA4, hits give low values 1.02 | S. cerevisiae deletion strains, locus YNL307C, strain MCK1, hits give low values 1.01 | S. cerevisiae deletion strains, locus YNL322C, strain KRE1 (second series), hits give low values 0.988 | S. cerevisiae deletion strains, locus YNL322C, strain KRE1, hits give low values 1 | S. cerevisiae deletion strains, locus YNR049C, strain mso1, hits give low values 0.973 | S. cerevisiae deletion strains, locus YNR052C, strain pop2, hits give low values 1.01 | S. cerevisiae deletion strains, locus YOL006C, strain TOP1, hits give low values 1.08 | S. cerevisiae deletion strains, locus YOL012C, strain htz1 2.07 | S. cerevisiae deletion strains, locus YOL147C, strain pex11, hits give low values 1 | S. cerevisiae deletion strains, locus YOR001W, strain rrp6, hits give low values 0.993 | S. cerevisiae deletion strains, locus YOR061W, strain CKA2, hits give low values 1.01 | S. cerevisiae deletion strains, locus YOR069W, strain VPS5, hits give low values 1.01 | S. cerevisiae deletion strains, locus YOR070C, strain gyp1, hits give low values 0.987 | S. cerevisiae deletion strains, locus YOR080W, strain dia2, hits give low values 0.977 | S. cerevisiae deletion strains, locus YOR083W, strain WHI5, hits give low values 1.01 | S. cerevisiae deletion strains, locus YOR106W, strain vam3, hits give low values 0.992 | S. cerevisiae deletion strains, locus YOR136W, strain idh2, hits give low values 1.01 | S. cerevisiae deletion strains, locus YOR144C, strain elg1, hits give low values 1.01 | S. cerevisiae deletion strains, locus YOR184W, strain ser1, hits give low values 1.02 | S. cerevisiae deletion strains, locus YOR231W, strain MKK1, hits give low values 1.04 | S. cerevisiae deletion strains, locus YOR265W, strain rbl2, hits give low values 0.982 | S. cerevisiae deletion strains, locus YOR270C, strain vph1, hits give low values 0.975 | S. cerevisiae deletion strains, locus YOR290C, strain snf2, hits give low values 0.903 | S. cerevisiae deletion strains, locus YOR316C, strain cot1, hits give low values 1.01 | S. cerevisiae deletion strains, locus YPL051W, strain arl3, hits give low values 1 | S. cerevisiae deletion strains, locus YPL078C, strain atp4, hits give low values 0.996 | S. cerevisiae deletion strains, locus YPL106C, strain sse1, hits give low values 0.978 | S. cerevisiae deletion strains, locus YPL240C, strain hsp82, hits give low values 0.987 | S. cerevisiae deletion strains, locus YPL241C, strain CIN2, hits give low values 1.01 | S. cerevisiae deletion strains, locus YPL256C, strain CLN2, hits give low values 1.01 | S. cerevisiae deletion strains, locus YPR119W, strain clb2, hits give low values 1.01 | S. cerevisiae deletion strains, locus YPR141C, strain kar3, hits give low values 1.01 | S. cerevisiae deletion strains, locus YPR163C, strain tif3, hits give low values 1.01 | S. cerevisiae deletion strains, locus YPR167C, strain met16, hits give low values 1 | S. cerevisiae deletion strains, strain wtn01, hits give low values 1.01 | S. cerevisiae strains, strain wild type, hits give low values 1.01
